# Experimental data: the supplement of paper PMC8728848
# This is one part of a sample in which the strongest signals are shown more often than they occur.
# B1: Actd5 (Actinidia), P84527 (protein)
# chain: ISSCNGPCRDLNDCDGQLICIKGKCNDDPQVGTHICRGTTHSHQPGGCKPSGTLTCRGKSYPTYDCSPPVTSSTPAKLTNNDFSEGGDDGGPSECDESYHNNNERIVALSTGWYNGGSRCGKMIRITASNGKSVSAKVVDECDSRHGCDKEHAGQPPCRNNIVDGSNAVWSALGLDKNVGVVDITWSMA
# Assays:
# Test in all cases: glycan array binding signal (z-score within array); higher = stronger binding
# Conditions in all cases: glycan notation: IUPAC condensed, linker removed
# Fuc(a1-2)Gal(b1-4)Glc = target: Fuc(a1-2)Gal(b1-4)Glc
# Outline: (§1)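 From the Consortium for Functional Glycomics database, 3228 arrays were curated, keeping only those whose protein sequence was available. Binding is given as a within-array Z-score averaged across arrays sharing a protein sequence and across linkers. Negative Z-scores can be read as non-binding.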
# [1] = target: Fuc(a1-2)[GalNAc(a1-3)]Gal(b1-3)GalNAc(b1-3)Gal(a1-4)Gal(b1-4)Glc
# Outline: as §1
# [2] = target: Fuc(a1-2)[GalNAc(a1-3)]Gal(b1-3)GlcNAc(b1-2)Man(a1-3)[Fuc(a1-2)[GalNAc(a1-3)]Gal(b1-3)GlcNAc(b1-2)Man(a1-6)]Man(b1-4)GlcNAc(b1-4)GlcNAc
# Outline: as §1
# [3] = target: Fuc(a1-2)[GalNAc(a1-3)]Gal(b1-3)GlcNAc(b1-2)Man(a1-3)[Fuc(a1-2)[GalNAc(a1-3)]Gal(b1-3)GlcNAc(b1-2)Man(a1-6)]Man(b1-4)GlcNAc(b1-4)[Fuc(a1-6)]GlcNAc
# Outline: as §1
# [4] = target: Fuc(a1-2)[GalNAc(a1-3)]Gal(b1-4)GlcNAc(b1-6)GalNAc
# Outline: as §1
# Fuc(a1-3)GlcNAc = target: Fuc(a1-3)GlcNAc
# Outline: as §1
# [5] = target: Fuc(a1-3)[Gal(b1-4)]GlcNAc(b1-3)Gal(b1-4)[Fuc(a1-3)]GlcNAc(b1-3)Gal(b1-4)[Fuc(a1-3)]GlcNAc
# Outline: as §1
# [6] = target: Fuc(a1-3)[Gal(b1-4)]GlcNAc6S
# Outline: as §1
# [7] = target: Fuc(a1-3)[GalNAc(b1-4)]GlcNAc6S
# Outline: as §1
# Gal(a1-3)Gal = target: Gal(a1-3)Gal
# Outline: as §1
# Gal(a1-3)Gal(b1-4)GlcNAc = target: Gal(a1-3)Gal(b1-4)GlcNAc
# Outline: as §1
# [8] = target: Gal(a1-3)Gal(b1-4)[Fuc(a1-3)]GlcNAc(b1-2)Man(a1-3)[Gal(a1-3)Gal(b1-4)[Fuc(a1-3)]GlcNAc(b1-2)Man(a1-6)]Man(b1-4)GlcNAc(b1-4)GlcNAc
# Outline: as §1
# [9] = target: Gal(b1-3)GalNAc(a1-3)[Fuc(a1-2)]Gal(b1-4)Glc
# Outline: as §1
# [10] = target: Gal(b1-3)GlcNAc(b1-6)GalNAc
# Outline: as §1
# [11] = target: Gal(b1-3)[GlcNAc(b1-6)]GalNAc
# Outline: as §1
# [12] = target: Gal(b1-3)[Neu5Ac(a2-6)]GalNAc
# Outline: as §1
# [13] = target: Gal(b1-4)GlcNAc(a1-6)Gal(b1-4)GlcNAc
# Outline: as §1
# [14] = target: Gal(b1-4)GlcNAc(b1-2)[Gal(b1-4)GlcNAc(b1-4)]Man(a1-3)[Gal(b1-4)GlcNAc(b1-2)Man(a1-6)]Man(b1-4)GlcNAc(b1-4)GlcNAc
# Outline: as §1
# [15] = target: Gal(b1-4)GlcNAc(b1-2)[Gal(b1-4)GlcNAc(b1-6)]Man(a1-6)[GlcNAc(b1-4)][Gal(b1-4)GlcNAc(b1-2)Man(a1-3)]Man(b1-4)GlcNAc(b1-4)GlcNAc
# Outline: as §1
# [16] = target: Gal(b1-4)GlcNAc(b1-3)Gal(b1-3)GlcNAc
# Outline: as §1
# [17] = target: Gal(b1-4)GlcNAc(b1-3)Gal(b1-4)GlcNAc(b1-2)Man(a1-3)[Gal(b1-4)GlcNAc(b1-3)Gal(b1-4)GlcNAc(b1-2)Man(a1-6)]Man(b1-4)GlcNAc(b1-4)GlcNAc
# Outline: as §1
# [18] = target: Gal(b1-4)GlcNAc(b1-3)Gal(b1-4)GlcNAc(b1-3)Gal(b1-4)GlcNAc(b1-3)Gal(b1-4)GlcNAc(b1-3)Gal(b1-4)GlcNAc(b1-2)[Gal(b1-4)GlcNAc(b1-3)Gal(b1-4)GlcNAc(b1-3)Gal(b1-4)GlcNAc(b1-3)Gal(b1-4)GlcNAc(b1-3)Gal(b1-4)GlcNAc(b1-6)]Man(a1-6)[Gal(b1-4)GlcNAc(b1-3)Gal(b1-4)GlcNAc(b1-3)Gal(b1-4)GlcNAc(b1-3)Gal(b1-4)GlcNAc(b1-3)Gal(b1-4)GlcNAc(b1-2)Man(a1-3)]Man(b1-4)GlcNAc(b1-4)[Fuc(a1-6)]GlcNAc
# Outline: as §1
# [19] = target: Gal(b1-4)GlcNAc(b1-3)Gal(b1-4)GlcNAc(b1-3)GalNAc
# Outline: as §1
# [20] = target: Gal(b1-4)GlcNAc(b1-3)Gal(b1-4)GlcNAc(b1-3)[Gal(b1-4)GlcNAc(b1-3)Gal(b1-4)GlcNAc(b1-6)]GalNAc
# Outline: as §1
# [21] = target: Gal(b1-4)GlcNAc(b1-6)[Gal(b1-4)GlcNAc(b1-3)]GalNAc
# Outline: as §1
# Gal(b1-4)GlcNAc6P = target: Gal(b1-4)GlcNAc6P
# Outline: as §1
# [22] = target: Gal3S(b1-4)[Fuc(a1-3)]GlcNAc
# Outline: as §1
# Gal3S6S(b1-4)GlcNAc = target: Gal3S6S(b1-4)GlcNAc
# Outline: as §1
# GalNAc(b1-4)GlcNAc6S = target: GalNAc(b1-4)GlcNAc6S
# Outline: as §1
# GalNAc4S6S(b1-4)GlcNAc = target: GalNAc4S6S(b1-4)GlcNAc
# Outline: as §1
binder,measurement,setting,value
B1,glycan array binding signal (z-score),Fuc(a1-2)Gal(b1-4)Glc,-1.21
same,glycan array binding signal (z-score),[1],-0.038
same,glycan array binding signal (z-score),[2],0.017
same,glycan array binding signal (z-score),[3],1.21
same,glycan array binding signal (z-score),[4],-0.865
same,glycan array binding signal (z-score),Fuc(a1-3)GlcNAc,-0.676
same,glycan array binding signal (z-score),[5],-0.828
same,glycan array binding signal (z-score),[6],0.273
same,glycan array binding signal (z-score),[7],-1.21
same,glycan array binding signal (z-score),Gal(a1-3)Gal,-0.145
same,glycan array binding signal (z-score),Gal(a1-3)Gal(b1-4)GlcNAc,0.17
same,glycan array binding signal (z-score),[8],2.94
same,glycan array binding signal (z-score),[9],-0.318
same,glycan array binding signal (z-score),[10],-0.821
same,glycan array binding signal (z-score),[11],-0.2
same,glycan array binding signal (z-score),[12],-1.12
same,glycan array binding signal (z-score),[13],-0.614
same,glycan array binding signal (z-score),[14],0.256
same,glycan array binding signal (z-score),[15],0
same,glycan array binding signal (z-score),[16],-0.59
same,glycan array binding signal (z-score),[17],3.9
same,glycan array binding signal (z-score),[18],0.644
same,glycan array binding signal (z-score),[19],2.99
same,glycan array binding signal (z-score),[20],2.99
same,glycan array binding signal (z-score),[21],-0.2
same,glycan array binding signal (z-score),Gal(b1-4)GlcNAc6P,-1.05
same,glycan array binding signal (z-score),[22],-0.319
same,glycan array binding signal (z-score),Gal3S6S(b1-4)GlcNAc,0.094
same,glycan array binding signal (z-score),GalNAc(b1-4)GlcNAc6S,-0.111
same,glycan array binding signal (z-score),GalNAc4S6S(b1-4)GlcNAc,-0.058
